MPTP block: permeability transition pore inhibition. isolated mouse mitochondria, Ca2+ swelling absorbance, 30 min. inhibition, % at 10 µM. hit rate 1.4% among 360,000. AID 602449;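 active = inhibition of 50% or more, scaled per plate between neutral and stimulator controls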
NR3A LBD binder: NR3A (human) ligand-binding domain modulation; NR3A LBD differential scanning fluorimetry, Tm shift; 0% = protein alone, 100% = glycine-bound protein; hit rate 2.5% among 340,000; Tm shift relative to glycine control, % at 25 µM;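 active = melting temperature shift of at least 10% of the positive control shift, at one fixed dose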
CSC inhib: blocks cancer stem cells; cancer stem cell-like cells viability, luminescence; inhibition, % at 7.5 µM; hit rate 1.1% among 300,000; in the data active = inhibition above about 75%; inconclusive = no clear call, values can overlap the other calls; tested in HMLE shEcad cells
Mdm2 MdmX PPI: human Mdm2/MdmX binding inhibition | inhibition, % at 8 µM | O15151+Q00987 | hit rate 3% among 330,000 | AID 485346 | SaOS-2 split-luciferase Mdm2/MdmX complementation, luminescence;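 active = inhibition of at least 50% at 8 µM in the primary screen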
SKKanGAS inh: SKKanGAS growth inhibition; S. pyogenes SKKanGAS, kanamycin growth, BacTiter-Glo, 6 h; inhibition, % at 7.5 µM; hit rate 1.3% among 300,000; AID 1662;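 active = mean replicate score, as percent of positive control median, at least 50; inconclusive = mean below 50 but one replicate at or above 50; inactive = mean and every replicate below 50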;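 also: strain carries kanamycin resistance gene driven by streptokinase promoter and grows in 40 µg/ml kanamycin; loss of luminescence reflects streptokinase promoter inhibition or plain growth inhibition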
Beta apoptosis: beta cell apoptosis inhibition | INS-1E cytokine-induced death, ATP luminescence, 48 h; percent of positive-control rescue, neutral wells zero | protection from apoptosis, % (no concentration beside the values) | hit rate 0.8% among 300,000;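 active = Every replicate reaches about 75%, or at least half do and their mean reaches it too, limit read from the data; inconclusive = At least half of replicates reach the limit but their mean does not; inactive = Under half of replicates reach the limit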;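 also: higher means more ATP so stronger rescue from cytokine killing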
Numbers stand for hits; . = inactive; ? = inconclusive; / = no result given. Hits are enriched below; roughly 6.9% of the tested compounds scored in any of these assays.

SMILES	MPTP block	NR3A LBD binder	CSC inhib	Mdm2 MdmX PPI	SKKanGAS inh	Beta apoptosis
CCOC(=O)c1c(-c2ccccc2)oc2ccc(OCC)cc12	.	.	.	.	.	.
COc1cccc(NC(=O)C(=O)NCCC2CCCCN2S(=O)(=O)c2ccccc2)c1 (configuration not stated)	.	.	.	.	.	/
O=c1c2c(nc3n1CCCCC3)-c1ccccc1CC21CCCC1	.	.	93	.	.	.
COc1ccc(/C=C/C(=O)NC(=S)Nc2cc([N+](=O)[O-])ccc2O)cc1OC	.	19.1	.	.	.	.
O=C(N/N=C/c1ccc(Br)s1)c1ccncc1	.	.	/	.	.	.
O=C(O)c1cnn(-c2nc(-c3cccc([N+](=O)[O-])c3)cs2)c1C(F)(F)F	.	.	.	.	.	.
Cc1ccc(O)c(-c2cc(-c3cccc(Br)c3)n[nH]2)c1	.	28	.	.	100	.
Nc1cccc(Oc2ccc([N+](=O)[O-])cc2)c1	.	.	.	.	.	/
CC(=O)Nc1ccc(S(=O)(=O)Oc2cccc(N3C(=O)C4CC=CCC4C3=O)c2)cc1 (configuration not stated)	.	.	.	.	.	.
O=C1C=C(c2ccc(C(=O)O)cc2)C[C@@H](c2ccc3c(c2)OCO3)C1	.	.	.	.	/	.
Cc1cccc2cc3c(N)c(C#N)sc3nc12	.	35.5	.	.	.	.
COC(=O)c1ccc(C)c(NC(=O)c2c(-c3ccccc3)noc2C)c1	.	.	.	.	.	.
COc1ccccc1N=C1NC(=O)/C(=C/c2ccc(N(C)C)cc2)S1	.	.	.	.	55.8	.
COc1ccc(N2CCN(C(=O)Cc3csc(NC(=O)Nc4ccccc4OC)n3)CC2)cc1	.	.	/	.	65.6	.
CC(=O)Nc1ccc(S(=O)(=O)Nc2cc(C)c(-n3nc4ccccc4n3)cc2O)cc1	.	10	.	.	.	.
CN(C)c1ccc(C(CNC(=O)c2ccccc2)c2c[nH]c3ccccc23)cc1 (configuration not stated)	.	.	.	.	.	.
CCn1c(=O)c(C(=O)NNC(=O)c2ccccc2F)c(O)c2ccccc21	.	.	.	.	90	.
CCN(CC)c1ccc(S(=O)(=O)N2CCOCC2)cc1NC(=O)COC(=O)c1cccnc1SC	.	.	.	.	.	.
CCCc1cc(=O)[nH]c(SCC(=O)Nc2sc(C(N)=O)c(C)c2C(=O)OCCOC)n1	.	.	94	.	/	.
Cc1cccnc1NC(=O)c1csnn1	.	10	.	.	.	.
O=C(COc1ccc(Cl)cc1)Nc1ccc(C(=O)O)cc1NC(=O)COc1ccc(Cl)cc1	.	10	.	.	.	.
Cc1noc2ncnc(Sc3ccc(Cl)cc3)c12	.	10	.	.	.	.
CN(Cc1c(F)cccc1Cl)C(=O)c1cc2ccccc2o1	.	.	.	.	.	99
O=C(CN1C(=O)NC(Cc2c[nH]c3ccccc23)C1=O)Nc1cccc(S(=O)(=O)N2CCCCCC2)c1 (configuration not stated)	.	16.1	.	.	.	.
CCOC(=O)c1sc(NC(=O)CSc2nccn2C)nc1C	.	13	.	.	.	.
SMILES	MPTP block	NR3A LBD binder	CSC inhib	Mdm2 MdmX PPI	SKKanGAS inh	Beta apoptosis
O=C(Nc1ccc2ccccc2c1)c1cccnc1	.	.	.	.	.	.
CCCCNC(=S)NCC(c1ccccc1)c1c[nH]c2ccccc12 (configuration not stated)	.	30	.	.	.	.
Cc1cccc2c(=O)cc(C)n(CC(N)=O)c12	.	.	.	.	.	.
Cc1cc(C(=O)N/N=C/c2cc(Br)ccc2OC(=O)c2ccc(Br)cc2)n[nH]1	/	/	.	.	.	91.1
CCOC(=O)c1c(-c2ccccc2)csc1NC(=O)c1cc(-c2ccccc2OC)on1	.	.	.	.	.	.
Cc1ccc(NC(=O)CCCn2nc(C)c3c(C)n(-c4ccccc4)nc3c2=O)c(Cl)c1	.	.	/	.	.	.
CCCCCCCCCCCCOC(=O)C[N+](C)(C)C	/	.	.	.	113.1	.
COCCNC(=S)N(CCc1c(C)[nH]c2ccc(F)cc12)Cc1ccc(C)cc1	.	10.3	.	.	.	.
FC(F)Oc1ccc(/C=N/NC(=S)Nc2cc(C(F)(F)F)ccc2Cl)cc1	.	35	.	.	.	.
Nc1nc(Nc2ccccc2)nc(NCc2ccco2)c1[N+](=O)[O-]	.	.	.	.	.	.
Cc1ccc(-n2ncc3c(SCc4cccc(C)c4)ncnc32)cc1	.	.	.	.	.	.
Cc1occc1C(=O)N/N=C/c1ccc(-c2ccccc2)cc1	.	.	.	.	55	.
CN(C)S(=O)(=O)c1ccc(C(=O)Nc2ccc3nc(N4CCOCC4)sc3c2)cc1	.	.	.	.	/	.
CN1CCC(C(=O)C(=O)O)C1=O (configuration not stated)	.	.	/	/	/	/
Cc1cc(C)c(NC(=O)CNC(=O)c2cc([N+](=O)[O-])ccc2N2CCOCC2)c(C)c1	.	.	.	.	.	.
COC(=O)CSc1nc(C2CC2)cc(C(F)(F)F)c1C#N	.	18	.	.	.	.
COc1ccc(NC(=O)CCC(=O)OCc2ccc([N+](=O)[O-])cc2)cc1	.	20	.	.	.	.
Cn1c(SC/C=C/c2ccccc2)nnc1-c1ccco1	.	12	.	.	.	.
CCOC(=O)c1cnc(-n2nc(C)cc2C)nc1NC	.	.	.	.	?	.
CCOc1ccc2[nH]c3c(NCCCOC)ncnc3c2c1	.	.	.	.	.	.
O=C(N/N=C/c1ccc(N2CCOCC2)s1)c1ccccc1Br	.	.	.	.	.	.
O=C(c1ccccc1)c1cc2ccc(O)cc2oc1=O	.	.	.	.	62	.
Cc1cccc(NC(=S)N/N=C/c2cccc([N+](=O)[O-])c2)c1	.	150	.	.	.	.
CCOc1ccccc1OCCC(=O)OCC(=O)Nc1c(C)nn(-c2ccccc2)c1C	.	.	.	.	.	.
COc1ccc(-n2c(SCC(=O)Nc3ccccc3)nc(O)cc2=O)cc1	.	.	.	.	50	.
CN1CCN(C(c2ccccn2)c2cc(Cl)c3cccnc3c2O)CC1 (configuration not stated)	.	.	.	.	.	.
Cc1ccc2nc(C3CCCN(C(=O)NCc4ccccc4)C3)[nH]c2c1 (configuration not stated)	.	15.7	.	.	/	.
COc1cc(NC(=O)c2cc(Cl)ccc2Cl)ccc1-c1cc2ccccc2oc1=O	.	.	/	.	.	.
O=C(N/N=C/c1ccc(Cl)cc1Cl)c1cccc(N2CCCC2=O)c1	.	.	.	.	.	.
COc1ccc(OC)c(/C=N/NC(=O)c2[nH]ncc2Br)c1	.	21.2	.	.	.	.
